Rows were chosen to be rich in hits. Some 1.3% of all compounds tested hit in one or more screens of this group.
Apoferritin bind = qHTS Assay for Identification of Novel General Anesthetics; apoferritin/1-aminoanthracene competitive binding, fluorescence; Potency, µM (top dose mostly 77.5 µM), usual class: inhibitors; 0.074% of 350,000 active; note: nearly all actives have a fitted effect of over 20% in size
Target sequence (P02791 2-175 limits assumed): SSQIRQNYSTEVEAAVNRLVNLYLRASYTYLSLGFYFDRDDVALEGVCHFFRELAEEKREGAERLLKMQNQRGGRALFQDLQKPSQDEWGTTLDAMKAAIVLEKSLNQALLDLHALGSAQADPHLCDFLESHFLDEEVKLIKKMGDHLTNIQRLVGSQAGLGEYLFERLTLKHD
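10 uM apoferritin + 50% sat. 1-AMA, PBS; cpd 10 min RT; Ex380/Em535 endpoint; normalized to free probe vs complex; 4-param Hill fit; propofol titration as pos. ctrl.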
TrxR1 substrate = qHTS Assay for Substrates of Mammalian Selenoprotein Thioredoxin Reductase 1 (TrxR1): qHTS; Thioredoxin reductase 1, cytoplasmic (Rattus norvegicus), O89049; purified TrxR1 substrate turnover, NADPH consumption readout; Potency, µM (top dose mostly 114 µM); 0.01% of 390,000 active; note: nearly all actives have a fitted effect of over 50% in size
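Rat TrxR1, dispensed at 90 nM, was prereduced with 400 uM NADPH (final) for 5 min at ~22 deg C, then incubated with compound 15 min before 400 uM selenite. A first-read NADPH fluorescence drop versus no-compound background flagged substrates.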
PKM2 activator = qHTS Assay for Activators of Human Muscle isoform 2 Pyruvate Kinase; Pyruvate kinase PKM (Homo sapiens), P14618; purified PKM2, Kinase-Glo ATP luminescence, activation; response scale: 0% is enzyme alone, no compound; 0.34% of 260,000 active; Potency, µM (series often up to 57.5 µM), usual class: activators; note: nearly all actives have a fitted effect of over 55% in size
Target sequence (P14618 whole entry, looked up, canonical isoform): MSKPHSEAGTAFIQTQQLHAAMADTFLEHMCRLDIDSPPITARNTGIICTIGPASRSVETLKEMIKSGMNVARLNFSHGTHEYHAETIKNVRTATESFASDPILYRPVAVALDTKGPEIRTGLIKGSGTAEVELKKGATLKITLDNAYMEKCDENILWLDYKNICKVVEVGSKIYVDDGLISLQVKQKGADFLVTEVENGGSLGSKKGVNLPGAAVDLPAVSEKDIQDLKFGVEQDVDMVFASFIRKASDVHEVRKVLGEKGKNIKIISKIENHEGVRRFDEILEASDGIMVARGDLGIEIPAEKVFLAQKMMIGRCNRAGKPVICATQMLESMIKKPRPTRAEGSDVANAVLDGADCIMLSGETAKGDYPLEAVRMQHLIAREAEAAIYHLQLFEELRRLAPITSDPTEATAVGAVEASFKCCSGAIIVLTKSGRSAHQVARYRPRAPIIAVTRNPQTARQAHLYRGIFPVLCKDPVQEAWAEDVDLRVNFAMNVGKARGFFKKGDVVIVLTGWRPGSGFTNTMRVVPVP
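ATP formation by purified human PK-M2, quantified via coupled luciferase luminescence after 1 h at room temperature with 0.1 mM ADP and 0.5 mM PEP final.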
rTrxR1 inhibitor = qHTS Assay for Inhibitors of Mammalian Selenoprotein Thioredoxin Reductase 1 (TrxR1): qHTS. AID 588453, 2011. recombinant rTrxR1, NADPH fluorescence consumption, selenite substrate. Thioredoxin reductase 1, cytoplasmic (Rattus norvegicus), O89049. Potency, µM (doses to about 114 µM), most hits filed as inhibitors. 1% of 390,000 active; note: nearly all actives have a fitted effect of over 65% in size
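Rat TrxR1 (90 nM in the dispensed reagent) was pre-reduced with 400 uM NADPH for 5 min at room temperature, then incubated with compound for 15 min. After 400 uM selenite was added, NADPH fluorescence (Ex 340/Em 450 nm) was followed for 8 min.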
GALK inh = qHTS Assay for Inhibitors of Human Galactokinase (GALK); P51570; Purified GALK, Kinase-Glo residual ATP luminescence; AID 1868, 2009; 0.007% of 270,000 active; Potency, µM (doses to about 57.5 µM), hits mostly inhibitors
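Kinase-Glo Plus luminescence measured ATP left after a 1 h room-temperature reaction. The reaction used 5 nM GALK, 100 uM galactose and 35 uM ATP at pH 8.0 (20 mM HEPES, 5 mM MgCl2, 60 mM NaCl, 1 mM DTT, 0.01% BSA).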
mIDH1 inhibitor = qHTS for Inhibitors of mutant isocitrate dehydrogenase 1 (IDH1): qHTS | Isocitrate dehydrogenase [NADP] cytoplasmic (Homo sapiens), O75874 | IDH1-R132H enzyme, NADPH consumption, diaphorase/resazurin fluorescence | Potency, µM (highest dose often 76.6 µM), most hits filed as inhibitors | 0.093% of 390,000 active | AID 602179, 2012; note: nearly all actives have a fitted effect of over 65% in size
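IDH1-R132H (0.5 ug/mL dispensed) in pH 7.5 Tris buffer was preincubated 30 min with compound, then given a substrate mix of 0.016 mM NADPH and 2 mM alpha-KG for 80 min at room temperature; remaining NADPH was read by diaphorase/resazurin fluorescence.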
Numbers stand for hits; . = inactive; ? = inconclusive; / = not tested or not shown; [ ] = another dose, or the depositor's remark. Calls come from the whole dose curve; as a rule, active = well fitted curve in the direction sought with a large enough effect; inconclusive = small, poorly fitted or top-dose-only effect, or another doubt; inactive = no such curve, though single readings can be large; an effect the other way counts as inactive or inconclusive.

SMILES | Apoferritin bind | TrxR1 substrate | PKM2 activator | rTrxR1 inhibitor | GALK inh | mIDH1 inhibitor
Cc1ccccc1CS(=O)(=O)c1ccc(C(=O)N2CCC(C)CC2)cc1[N+](=O)[O-] | . | . | . | . | . | .
COC(=O)c1ccc([C@H]2Nc3ccc(S(=O)(=O)Nc4cccc(C)c4)cc3[C@H]3C=CC[C@H]32)cc1 | ? | . | / | ? | / | .
COc1ccc(S(=O)(=O)N2CCc3cc(OC)c(OC)cc3C2)cc1 | . | . | 7.94µM | . | . | .
Cc1cc(Sc2nnc(/N=C/N(C)C)s2)c2ccccc2n1 | . | . | . | 2.5µM | . | .
CNc1ccccc(C(=O)/C=C/c2ccccc2OC)c1=O | . | . | . | 8.9µM | / | .
COc1ccc(C2=CC3=C(Br)C(=O)C(C)(OC(=O)c4ccco4)C(=O)C3=CO2)cc1 (configuration not stated) | . | . | . | 50µM | . | .
O=C(Cn1cnc2ccccc2c1=O)Nc1ccc2c(c1)OCCO2 | . | . | . | . | . | .
Cc1ccc(CN(C)C(=O)C2CCC(=O)N(CCc3ccccc3)C2)o1 (configuration not stated) | . | . | . | 39.8µM | / | .
CC(=O)c1ccc(-n2c(CCC(=O)O)ccc2-c2ccccc2)cc1 | . | . | / | ? | . | .
O=C1ON=C(c2ccccc2)/C1=C/c1ccc(O)cc1 | . | . | .[11.5 µM] | 14.1µM | . | .
COc1ccc(CN(C)c2ccc(-c3nc(-c4ccc(OC)c(OC)c4)no3)cc2[N+](=O)[O-])cc1 | . | . | / | . | / | .
O/N=C1\CCC\C1=C/c1ccco1 | ? | . | . | ? | . | .
O=C1COc2ccc(C(=O)NC3CC3)cc2N1 | . | . | . | . | . | .
CCN1CCc2nc(N)oc2CC1 | / | . | / | 22.4µM | / | .
Nc1nnc(-c2ccc([N+](=O)[O-])o2)s1 | / | . | / | ? | / | .
COc1cc(C(=O)Nc2ccncc2)cc(OC)c1OC | . | . | . | . | . | .
CC(NC(=O)Cn1nc(C(=O)O)c2ccccc2c1=O)c1ccccc1 (configuration not stated) | . | . | . | . | . | .
COc1ccc(CN2CC[C@H]3C=CC[C@@H](C(=O)Nc4nccs4)[C@H]3C2=O)cc1OC | / | . | / | . | / | /
NS(=O)(=O)c1ccc(CNC(=O)/C=C/c2ccco2)cc1 | . | . | . | 17.8µM | . | .
CC(=O)Nc1ccc(S(=O)(=O)c2cc(O)ccc2O)cc1 | . | . | . | 18µM | . | .
O=S(=O)(NCCC1=CCCCC1)c1cccc2nsnc12 | 8.9µM | . | . | . | . | .
O=C(NCc1ccccc1)c1ccc2nc(-c3ccco3)c(-c3ccco3)nc2c1 | . | . | . | ? | . | .
O=CNc1ccc(OC(=O)c2cncc(Br)c2)cc1 | . | . | . | . | . | .
Cc1ccc(NC(=O)CSC2=C(C#N)C(c3ccc4c(c3)OCO4)C3=C(CCCC3=O)N2)c(C)c1 (configuration not stated) | . | . | . | 28µM | . | .
COC(C/C=C\C(=O)[C@H](C)OCc1ccccc1)OC | / | . | / | 45µM | / | .
SMILES | Apoferritin bind | TrxR1 substrate | PKM2 activator | rTrxR1 inhibitor | GALK inh | mIDH1 inhibitor
COc1ccc(N/C(=C(/C(Cl)=C(Cl)Cl)[N+](=O)[O-])n2nnc3ccccc32)cc1 | . | / | . | / | . | /
Cc1cccn2c(=O)cc(COc3ccc(NC(=O)c4cccc(F)c4)cc3)nc12 | . | . | / | . | / | .
Cc1cccc(C)c1NC(=O)c1nc(S(=O)(=O)Cc2ccccc2F)ncc1Cl | / | . | / | 4.5µM | / | /
Cc1cc(C)cc(NCc2cc3c(cc2[N+](=O)[O-])OCO3)c1 | 15.8µM | . | . | . | / | .
CCCCn1c(N)c(N(CCOC)C(=O)c2cc(-c3ccco3)nc3ccccc23)c(=O)[nH]c1=O | / | . | / | 50µM | / | .
Cc1cc(C)c(CSc2nnc(C)n3c2cc2occc23)c(C)c1 | ? | . | / | . | / | .
COc1ccc(C(c2c(O)cc(C)n(Cc3ccco3)c2=O)N2CCN(c3ccccc3)CC2)cc1 (configuration not stated) | . | . | / | 16µM | / | .
CCOC(=O)N1CCN(Cc2c(O)ccc3ccccc23)CC1 | . | . | . | 13µM | . | .
COc1ccc(C(=O)Nc2ccccc2C(=O)OCc2cc(=O)n3c4c(sc3n2)CCCC4)cc1 | . | . | / | . | / | .
CC(/C=N/n1c(-c2ccncc2)n[nH]c1=S)=C\c1ccco1 | . | . | . | 50µM | . | .
CC(NC(=O)/C(C#N)=C/c1ccc(Cl)c([N+](=O)[O-])c1)c1ccccc1 (configuration not stated) | ? | . | ? | 40µM | . | .
CC1(c2nnc(Cc3ccccc3)o2)CC(c2ccc(Cl)cc2)=NO1 (configuration not stated) | / | . | / | . | / | .
Cc1ccc(-n2nnnc2CCl)cc1 | . | . | . | 14µM | . | .
CCc1ccc(N2CC(c3nnc(NC(=O)c4ccco4)s3)CC2=O)cc1 (configuration not stated) | . | . | / | . | / | .
O=C(NC(=S)Nc1ccc(Cl)c(C(=O)O)c1)c1cccc(COc2ccccc2)c1 | ? | . | . | 70.8µM | . | .
CCOc1ccc(NC(=O)CSc2cn(CC(=O)N3CCCCCC3)c3ccccc23)cc1 | . | . | / | . | / | .
O=C(CCN1CCC2CCC(C2)C1)c1ccccc1 (configuration not stated) | / | .[11.4 µM] | / | 0.71µM | / | .
